NLRP3 yeast inh – inhibitors of NALP3 inflammasome in yeast. Yeast reconstituted NLRP3/ASC/caspase-1, beta-gal luminescence, 24 h. inhibition, % at 10 µM. hit rate 0.39% among 330,000. AID 2825;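 active = inhibition of 50% or more; inactive = inhibition below 50%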;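 also: plate controls were induced DMSO wells for no effect and uninduced yeast grown without galactose for full effect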
SKKanGAS inh – blocks kanamycin growth of S. pyogenes SKKanGAS strain; BacTiter-Glo, 6 h; inhibition, % at 7.5 µM; hit rate 1.3% among 300,000; AID 1662;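 active = mean replicate score, as percent of positive control median, at least 50; inconclusive = mean below 50 but one replicate at or above 50; inactive = mean and every replicate below 50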;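 also: strain carries kanamycin resistance gene driven by streptokinase promoter and grows in 40 µg/ml kanamycin; loss of luminescence reflects streptokinase promoter inhibition or plain growth inhibition; 0% = median of DMSO wells and 100% = positive control at its reference dose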
TIM10 inh – TIM10 yeast growth inhibition; S. cerevisiae TIM10 strain growth, BacTiter-Glo luminescence, 24 h; inhibition, % at 10 µM; hit rate 1.4% among 330,000;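 active = inhibition of 40% or more at the single tested concentration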;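 also: wild-type TIM10 isogenic control strain grown at permissive 25 °C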
tim23-1 inh – growth inhibitors of tim23-1 mutant yeast. S. cerevisiae tim23-1 growth, BacTiter-Glo luminescence, 24 h. inhibition, % at 20 µM. hit rate 1.3% among 330,000. AID 463212;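 active = growth inhibition of the mutant yeast at or above 50%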;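 also: temperature-sensitive mutant grown at 25 °C; plate controls were DMSO-treated mutant yeast for no effect and medium wells lacking yeast for full effect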
tim10-1 inh – inhibits growth of tim10-1 mutant yeast | S. cerevisiae tim10-1 ts strain growth, BacTiter-Glo, 24 h | AID 463190 | hit rate 2.2% among 330,000 | inhibition, % at 20 µM;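 active = inhibition of at least 40%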;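 also: mutant grown at 25 °C; 0% = DMSO wells with yeast and 100% = wells holding no yeast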
PfHsp90 set2 – reduces growth (ATP signal) of yeast expressing P. falciparum Hsp90; S. cerevisiae expressing PfHsp90, BacTiter-Glo ATP, 48 h; yeast lacking PDR1 and PDR3 efflux regulators; inhibition, % at 9.4 µM; hit rate 0.32% among 310,000;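 active = every replicate shows inhibition above about 80%, whatever the replicate mean, limit read from the data; inconclusive = mean inhibition reaches the set limit but some replicate falls short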;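 also: 0% = DMSO neutral controls and 100% = 20 µM radicicol positive controls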
* hit, by the source's call; ? = inconclusive; nt = not tested or not shown; + = active, no number. A selection: hits, their analogues and other compounds. The true share with any hit is near 4.6%.

SMILES	NLRP3 yeast inh	SKKanGAS inh	TIM10 inh	tim23-1 inh	tim10-1 inh	PfHsp90 set2
Cc1ccccc1-c1nc2sc(C)c(C)c2c(=O)o1	14.3	7.0	-22.0	12.5	3.2	-14.1
Cc1ccccc1-c1nc(CS(=O)(=O)CC(=O)NC2CC2)c(C)o1	19.5	12.3	-6.9	-4.7	-5.4	4.7
CN(C)/C=C/C(=O)c1ccc(N2CCN(c3ncc(C(F)(F)F)cc3Cl)CC2)cc1	10.5	16.3	17.4	41.1	20.6	108.9*
CC(=O)NC(c1cccc([N+](=O)[O-])c1)c1ccc2cccnc2c1O (centres undefined)	15.4	59.7*	-64.4	35.8	-16.2	33.1
COc1cccc(C(=O)Oc2ccc(/C=N/Nc3ccc(C(=O)O)cc3)cc2OC)c1	1.4	54.7*	8.7	28.7	0.1	0.3
O=c1[nH]c(CSc2ncnc3sccc23)nc2ccccc12	10.9	67.3*	-14.6	9.0	-14.3	4.1
Cc1ccc(C)c(NC(=O)CCN2CCN(CCO)CC2)c1	10.9	-1.3	-2.6	-16.8	-9.5	-20.5
CCOC(=O)Cc1csc(NC(=O)c2ccc(N3CCOCC3)cc2[N+](=O)[O-])n1	7.2	nt	3.6	11.7	21.3	-22.5
CCN(C(=O)COc1ccc2ccc(=O)oc2c1)C1CCCCC1	4.2	nt	10.3	23.2	3.6	-4.0
CS(=O)(=O)c1ccc([C@@H](O)[C@@H](CO)NC(=O)C(Cl)Cl)cc1	-1.5	107.9*	0.1	0.4	-1.0	-5.2
C=CCn1c(SCC(=O)Nc2ccc(F)cc2)nc2ccccc2c1=O	16.1	9.2	-16.2	2.7	-26.1	15.8
CCCCNc1c(-c2cccc(-c3ccc(OC)cc3)c2)nc2ccc(C)cn12	25.9	63.1*	2.0	-2.5	32.9	-11.8
CC(C)[C@H](NC(=O)c1ccc(C(C)(C)C)cc1)C(=O)N1CCN(Cc2ccc3c(c2)OCO3)CC1	22.5	nt	19.4	21.9	-5.0	10.8
NCCCC[C@H]1CNC(=O)C(=O)N1CCCCC1CCCCC1	24.6	0.2	3.1	11.8	-13.8	-12.3
Cc1cc(N/N=C/c2ccc(O)c(C)c2O)nc(-c2ccccc2O)n1	nt	58.1*	nt	nt	nt	-54.8
COCCOC(=O)C1=C(C)OC(N)=C(C#N)C1c1cc2cccc(C)c2nc1Cl (centres undefined)	13.9	0.8	28.7	44.1	35.0	-0.3
COC(=O)c1ccc(NC(=O)c2cn(-c3ccccc3)nc2-c2ccncc2)cc1	23.0	7.7	-23.7	-20.1	-23.9	89.2*
Cc1ccc(NC(=O)c2ccc(Br)o2)c([N+](=O)[O-])c1	nt	nt	nt	nt	nt	0.2
Cc1ccc(O)c(CNc2cccc(C)n2)c1	45.2	-0.5	-3.1	0.4	-12.1	-10.1
Clc1ccc(-c2csc(N3CCCCCC3)n2)cc1	3.6	54.2*	6.0	8.4	6.0	-3.5
C=CCn1c(SCC(=O)Nc2cc(C)on2)nnc1-c1ccccc1F	0.2	nt	-11.8	-4.3	-22.5	nt
COc1ccc2c(c1)[C@H]1[C@H](CO2)[C@H](c2ccccc2)[C@]2(C)C(=O)Nc3ccc(Br)cc3C(=O)N12	13.1	nt	34.4	42.0	18.9	+
COc1ccc(CN2CCc3ccc(NC(=O)c4ccncc4)cc3C2)c(F)c1	18.2	49.8*	5.0	21.7	14.3	3.1
C=CCn1c(SCC(=O)Nc2cc(C)c(Cl)cc2OC)nnc1-c1ccco1	19.4	nt	7.6	35.8	30.5	-2.8
Oc1ccc(Cl)cc1CNc1cccc2cccnc12	32.2	56.7*	7.2	13.2	6.6	-13.4
SMILES	NLRP3 yeast inh	SKKanGAS inh	TIM10 inh	tim23-1 inh	tim10-1 inh	PfHsp90 set2
O=C(Nc1nc(-c2ccccn2)cs1)c1ccco1	-3.9	59.5*	2.9	-29.2	13.5	-9.7
Cn1cccc1-c1cc(C(=O)N/N=C/c2cc(Br)ccc2O)[nH]n1	10.3	89.6*	30.2	29.0	-21.9	7.8
N#CC1(NC(=O)COc2ccc(C(N)=O)cc2)CCCC1	6.4	nt	14.0	1.7	2.7	19.9
CCC1(C)Cc2ccccc2-c2c1c(=O)n(Cc1ccccc1)c1nnnn21 (centres undefined)	3.7	68.6*	2.5	11.5	19.0	2.7
O=C1NC(=O)/C(=C\c2ccc(OCc3cccc([N+](=O)[O-])c3)cc2)N1	-10.4	2.9	-0.3	3.6	7.5	nt
Cc1cc(C)cc(-n2cccc2/C=C2/C(=N)N3C(=NC2=O)SN=C3S(C)(=O)=O)c1	7.8	70.8*	18.4	26.4	24.2	-4.0
Cc1ccc(-c2nnc(NC(=O)c3ccc([N+](=O)[O-])o3)o2)c(C)c1	10.2	69.5*	-19.1	6.7	9.4	-54.0
CCCn1nnc(NC(=O)c2ccc3ccccc3c2)n1	14.6	-8.8	14.0	-3.6	-33.9	nt
O=C(Nc1nnc(-c2ccc(Cl)cc2)o1)c1nc2ccccc2s1	16.3	94.2*	7.5	-12.1	10.1	-37.2
CC(C)(C)C(=O)/C(C#N)=C/c1cccs1	18.9	-5.2	-24.3	17.7	-10.1	1.6
S=C1NC[C@H](CC2CCCCC2)N1CCCCC1CCCCC1	13.0	76.2*	-32.2	22.9	20.4	-3.3
CCN(CC(=O)N1CCCC1)S(=O)(=O)c1ccc2ccccc2c1	7.4	0.3	-14.1	11.1	-3.7	0.7
COc1ccc(OCCn2c(NC(=O)c3ccco3)nc3ccccc32)cc1	12.7	62.1*	15.7	0.1	3.1	-21.5
CC1(C)CCC(=NNC(N)=S)CC1	nt	nt	nt	nt	nt	-21.0
O=C(CCCCl)Oc1ccc2cc(-c3ccc4ccccc4n3)c(=O)oc2c1	-6.9	-13.9	19.4	3.1	37.6	-24.8
O=C(Nc1nnc(-c2ccc(F)cc2)o1)c1cc(Cl)sc1Cl	-12.2	104.7*	10.1	9.6	-30.6	80.0*
COc1cc(/C=C/c2ccc3cccc([N+](=O)[O-])c3n2)ccc1OCC#N	11.5	-7.1	11.2	-7.3	15.3	8.0
Cc1ccc(-c2n[nH]c3c2CCC3)cc1	44.0	55.2*	27.7	34.6	10.6	-4.9
COc1ccc(NC(=S)NNc2ccc([N+](=O)[O-])cc2S(=O)(=O)Nc2ccc(C)cc2C)cc1	12.1	64.5*	12.3	28.6	36.8	-50.2
FC(F)(F)c1cc(CCN2C(=S)NC[C@@H]2Cc2ccccc2)cc(C(F)(F)F)c1	35.7	16.4	11.7	21.9	18.7	-22.2
O=c1c2c(n3nnnc3n1Cc1ccccc1)-c1ccccc1CC21CCCC1	-5.5	64.6*	20.1	4.7	11.2	13.0
CCCN(CCC)S(=O)(=O)c1ccc(C(=O)Nc2nnc(CSC)o2)cc1	-0.4	28.1	16.3	12.3	5.6	-1.4
